# Assay results reported in PubChem BioAssay (EPA / NIEHS).
# Records with an inconclusive call do not appear. The source made the active and inactive calls. Rule for the calls: active = hit-call score of the fitted dose curve at least 0.9, where 1 is the maximum; inactive = score below 0.9.
# Read-out: ABC Transporter (ABCB11), ABCB11 (gene 8647)
# Test: CLD_ABCB11_24hr: CellzDirect (CLD) Gene Expression Assay for ABC Transporter (ABCB11) at 24 hours (AID 2283674)
# Procedure: CLD_24hr is a cell-based, multiplexed-readout assay that uses hepatocyte, a human liver primary cell, with measurements taken at 24 hours after chemical dosing in a 96-well plate.CLD_ABCB11_24hr is one of 16 assay component(s) measured or calculated from the CLD_24hr assay. It is designed to make measurements of mRNA induction, a form of inducible reporter, as detected with chemiluminescence signals by Quantitative Nuclease Protection Assay (qNPA) technology.Data from the assay component CLD_ABCB11_24hr was analyzed at the endpoint, CLD_ABCB11_24hr, in the positive analysis fitting direction relative to DMSO as the negative control and baseline of activity. Using a type of inducible reporter, gain-of-signal activity can be used to understand changes in the reporter gene as they relate to the gene ABCB11. Furthermore, this assay endpoint can be referred to as a primary readout. To generalize the intended target to other relatable targets, this assay endpoint is annotated to the transporter intended target family, where subfamily is ABC transporter.
# Human hepatocyte cultures were treated daily for two consecutive days with fresh dosing solutions containing appropriate concentrations of the 320 ToxCast chemicals (chemical identities were blinded to CellzDirect and other ToxCast collaborators), vehicle control (0.2% DMSO), and positive control inducers as summarized in Table 1. Due to the large number of treatment groups and chemicals examined, the ToxCast chemicals were divided into two groups (spanning two independent cultures of hepatocytes from separate donor preparations (Hu778: ToxCast plates 1 and 2; Hu776: ToxCast plates 3 and 4). Each preparation of human hepatocyte cultures was treated with respective vehicle control, medium only control, set of six positive controls/reference chemicals for the five hepatic receptor pathways, and a subset of eight of the ToxCast chemicals (indoxacarb, pyrithiobac-sodium, norflurazon, cyhalofop-butyl, methomyl, thiram, acetochlor, and propiconazole). These replicate data, coupled with internal replicates designed within the blinded ToxCast chemical library, provided additional data to evaluate interindividual differences between hepatocyte preparations and their potential impact on chemical profiles.Cell morphology and integrity were evaluated using phase-contrast microscopy as an indicator of hepatocyte cell health (Tyson & Green, 1987). Cultures for each treatment group (i.e., media, vehicle [0.2% DMSO], positive control inducers [multiple concentrations], and the ToxCast chemicals [multiple concentrations]) were observed and cell morphology was assessed relative to vehicle control cultures at each harvest time point (0, 6, 24, or 48 h). […] Images were evaluated at the conclusion of the study to assess changes in cell integrity and account for the effects of chemical exposure on uncharacteristic changes in concentration-dependent gene expression profiles. The results from these determinations of apparent cytotoxicity were annotated (yes/no) alongside the corresponding qNPA data for reference.At the conclusion of each treatment period, hepatocyte cultures (96-well) were washed with 1 volume of HBSS, lysed by addition of 25 ul ArrayPlate lysis buffer (HTG, Tucson, AZ), and 70 ul/well of Denaturation Oil, denatured by incubation at 95C for 10 min, and frozen at approximately -70C until analysis by nuclease protection assay (qNPA) (Roberts et al., 2007). For qNPA analysis, cell lysates were thawed at 50C for approximately 30 min, qNPA probes were added, and samples were incubated at 95C for 10 min to begin the detection process by denaturing the target RNA, dissociating the duplexes and secondary structure hybridization. At the conclusion of the hybridization period, S1 nuclease reagent was added to each sample to digest all nonprotected nucleotides at 50C for 60-90 min. […]
SMILES,outcome,AC50
CNC(=O)/C=C(\C)OP(=O)(OC)OC,inactive,–
OCCOc1ccccc1,inactive,–
COc1nn(CSP(=S)(OC)OC)c(=O)s1,inactive,–
CCOc1nc(NC)nc(NC(=O)NS(=O)(=O)c2ccccc2C(=O)OC)n1,inactive,–
O=S1OCC2C(CO1)C1(Cl)C(Cl)=C(Cl)C2(Cl)C1(Cl)Cl (stereo unspecified),inactive,–
O=C1c2ccccc2C(=O)N1SC(Cl)(Cl)Cl,inactive,–
N#Cc1c(Cl)c(Cl)c(Cl)c(C#N)c1Cl,inactive,–
CCS(=O)(=O)c1cccnc1S(=O)(=O)NC(=O)Nc1nc(OC)cc(OC)n1,inactive,–
C#CCN1C(=O)COc2cc(F)c(N3C(=O)C4=C(CCCC4)C3=O)cc21,inactive,–
Cc1cc(C)nc(NC(=O)NS(=O)(=O)c2ccccc2C(=O)OC2COC2)n1,inactive,–
N#CN,inactive,–
Clc1ccccc1-c1nnc(-c2ccccc2Cl)nn1,inactive,–
CC[C@H](C)[C@H]1O[C@]2(C=C[C@@H]1C)C[C@@H]1C[C@@H](C/C=C(\C)[C@@H](O[C@H]3C[C@H](OC)[C@@H](O[C@H]4C[C@H](OC)[C@@H](O)[C@H](C)O4)[C@H](C)O3)[C@@H](C)/C=C/C=C3\CO[C@@H]4[C@H](O)C(C)=C[C@@H](C(=O)O1)[C@]34O)O2 (tested in a mixture with another compound),–,467 nM (active)
O=C(NC(=O)c1c(F)cccc1F)Nc1ccc(OC(F)(F)C(F)OC(F)(F)F)c(Cl)c1 (stereo unspecified),inactive,–
COC(=O)c1ccccc1S(=O)(=O)NC(=O)Nc1nc(C)nc(OC)n1,inactive,–
O=[N+]([O-])/N=C1\NCCN1Cc1ccc(Cl)nc1,inactive,–
COC(=O)c1ccccc1S(=O)(=O)NC(=O)N(C)c1nc(C)nc(OC)n1,inactive,–
[2H]C1([2H])[n+]2ccccc2-c2cccc[n+]2C1([2H])[2H],inactive,–
CCc1ccc(C(=O)NN(C(=O)c2cc(C)cc(C)c2)C(C)(C)C)cc1,inactive,–
CCOCN(C(=O)CCl)c1c(C)cccc1CC,inactive,–
COP(=S)(OC)Oc1ccc([N+](=O)[O-])cc1,inactive,–
